Reference: PubChem BioAssay (NCI)
The panel holds about 83,000 compounds, 20% with a hit somewhere; the sample as a whole holds those more often.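 Interpretation: 100, growth as untreated; towards 0, rising growth inhibition; 0, no net growth; 0 to -100, cell death. Compounds scoring below 10 were considered active.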 Unmarked numbers belong to inactive results. Active and inactive are the calls of the source.

tested on: MDA-MB-468 breast; experiment: NCI-60 one-dose screen, 48 h (100 = growth as untreated, 0 = no growth, -100 = all killed); conditions: 10 µM unless noted

SMILES | growth
COC(=O)CCCCCn1c2ccccc2c2c3c(c4c5ccccc5[nH]c4c21)C(=O)N(O)C3=O | 45.3%
O=C(NCCCN1CCN(CCCNC(=O)C2CCCCC2)CC1)C1CCCCC1 | 110%
O=C(NC1=CC(=O)c2ccccc2C1=O)c1ccccc1 | -91% (active)
Nc1ccc(C2=CC(c3ccc(Cl)cc3)N3C=CSC3=N2)cc1 (stereo not drawn) | -77.1% (active)
COc1ccc(NC(=O)c2ccc(NC3=C(c4ccc(Cl)cc4)C(=O)NC3=O)cc2)cc1 | 88.1%
COc1ccc(/C=C/C(=O)NCCO)cc1 | 101%
Nc1cccc(Nc2cc(S(=O)(=O)O)c(N)c3c2C(=O)c2ccccc2C3=O)c1 | 112%
CSc1nc2c(c(=O)n1C)C1(C(=O)N(Cc3ccccc3)c3ccccc31)c1c(nc(SC)n(C)c1=O)N2 | 86%
N=c1c2c(=N)n3c(nc2nc2n1-c1ccccc1Sc1ccccc1-2)sc1cc(Cl)ccc13 | -11.8% (active)
Cn1ncc2ccc(-c3nc(-c4ccccc4)[nH]c3-c3n[nH]c(=O)n3C3CC3)cc21 | 104%
C#C[C@]1(O)CC[C@H]2[C@@H]3CC=C4c5sc(N=C(N)N)nc5CC[C@]4(C)[C@H]3CC[C@@]21C | -31.7% (active)
Cc1ncc(C(=O)Nc2ccc(CN3CCN(C)CC3)c(C(F)(F)F)c2)cc1C#Cc1cnc(N)c2ccc(C#N)cc12 | 48.2%
Cc1ccc(-c2cc(-c3cccc(Nc4ccnc5cc(Cl)ccc45)c3)nc3nc(N)[nH]c(=O)c23)cc1 | 28%
